Rows were chosen to be rich in hits. Some 2.2% of all compounds tested hit in one or more screens of this group.
FBPA Giardia inh = inhibitors of Giardia lamblia fructose-1,6-bisphosphate aldolase. actives 0.71% (n = 290,000). purified Giardia FBPA. Potency, µM (highest dose often 59.6 µM), for the others: at the highest dose activity, negative = inhibition, usual class: inhibitors. A8B2U2; active means well fitted inhibition curve with a large enough effect; inconclusive means small, poorly fitted or top-dose-only effect, or effect the other way; further: nearly all actives have a fitted effect of over 55% in size
Target sequence (A8B2U2 whole entry, looked up): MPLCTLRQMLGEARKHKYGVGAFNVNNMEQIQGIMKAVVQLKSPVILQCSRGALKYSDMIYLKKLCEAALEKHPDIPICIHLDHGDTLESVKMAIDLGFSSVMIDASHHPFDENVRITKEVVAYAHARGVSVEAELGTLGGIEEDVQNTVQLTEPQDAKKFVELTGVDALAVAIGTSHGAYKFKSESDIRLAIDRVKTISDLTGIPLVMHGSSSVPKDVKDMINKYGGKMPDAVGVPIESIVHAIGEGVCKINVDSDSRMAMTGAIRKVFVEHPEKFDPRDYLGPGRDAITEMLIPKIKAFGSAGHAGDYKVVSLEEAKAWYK
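Giardia FBPA (40 nM reagent) was preincubated 10 min at RT with compound (up to 57.5 uM final), then substrate plus GAPDH/TPI/NAD/arsenate coupling system with diaphorase/resazurin was added; resorufin fluorescence (525/598 nm) was read after 20 min.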
FMDV antiviral = blocks foot and mouth disease virus; Potency, µM (doses to about 57.9 µM), for inactives: at the top dose activity change, negative = inhibition, hits mostly inhibitors; AID 1159524; FMDV antiviral cell-based qHTS; actives 1.2% (n = 410,000); calls by dose curve; tested in HEK293T cells; further: read-out not given here; nearly all actives have a fitted effect of over 45% in size
Vaccinia Venus = vaccinia inhibition (Venus reporter); AID 720580; actives 0.46% (n = 330,000); Potency, µM (highest dose often 36.5 µM), without a hit: at the highest dose activity change, negative = inhibition, usual class: inhibitors; Vaccinia virus Venus reporter expression, fluorescence; calls by dose curve; tested in A549 cells; further: nearly all actives have a fitted effect of over 30% in size
VACV mCherry inh = vaccinia inhibition (mCherry reporter); actives 0.63% (n = 310,000); Vaccinia virus mCherry reporter infection, fluorescence; Potency, µM (doses to about 36.5 µM), for inactives: top-dose activity change, negative = inhibition, hits mostly inhibitors; calls by dose curve; tested in A549 cells; further: nearly all actives have a fitted effect of over 35% in size
Starred values were filed as active, the others as inactive; [ ] = another dose, or the depositor's remark. On the % scale 0 is the no-effect control and ±100 the full control effect; potency means the concentration at half of the fitted maximal effect.

How did COc1ccc2c(c1)OC[C@H]1[C@H]2N2C(=O)c3ccc(F)cc3NC(=O)[C@@]2(C)[C@H]1c1ccccc1 do in these assays?
FMDV antiviral: inconclusive; Vaccinia Venus: inconclusive; VACV mCherry inh: 17.8µM*

How did COc1cccc(Nc2sc(C(=O)c3ccc(F)cc3)c(N)c2C(=O)NCc2ccc(C)cc2)c1 do in these assays?
FMDV antiviral: 14.1µM*; Vaccinia Venus: -21.3%[7.34 µM]; VACV mCherry inh: -3.3%[7.34 µM]

How did CCn1c(=O)c([N+](=O)[O-])c(Cl)c2ccccc21 do in these assays?
FBPA Giardia inh: -3.1%; FMDV antiviral: 22.4µM*; Vaccinia Venus: 0.0%; VACV mCherry inh: -4.1%

How did NC(=O)c1ccc(N2CCN(S(=O)(=O)c3ccccc3)CC2)c([N+](=O)[O-])c1 do in these assays?
FBPA Giardia inh: 5.2%; FMDV antiviral: 15.8µM*; Vaccinia Venus: 2.5%; VACV mCherry inh: 0.0%

Results for Cc1ccc(CNc2ncnc3sc(C(=O)N4CCC(N5CCCC(O)C5)CC4)c(C)c23)o1 (configuration not stated) ?
FMDV antiviral: -2.0%; Vaccinia Venus: -7.6%; VACV mCherry inh: -14.6%

What do the screens show for `CC12CCC3C(CCC4(O)CC(O)CCC34C=O)C1(O)CCC2C1=CC(=O)OC1` (configuration not stated)?
FMDV antiviral: inconclusive; Vaccinia Venus: 1µM*; VACV mCherry inh: inconclusive

How did O=C(c1ccccc1)N1CCOC12CCN(c1ncc(C(F)(F)F)cc1Cl)CC2 do in these assays?
FBPA Giardia inh: 0.4%; FMDV antiviral: 15.8µM*; Vaccinia Venus: -22.8%

How did OC(Cc1ccc2ccccc2n1)c1c(Cl)cccc1Cl (configuration not stated) do in these assays?
Vaccinia Venus: 1.1%; VACV mCherry inh: 7.7%

What do the screens show for `Cn1cnc([N+](=O)[O-])c1Sc1nc(N)nc2c1ncn2Cc1ccccc1`?
FMDV antiviral: 0.0%; Vaccinia Venus: inconclusive; VACV mCherry inh: 12.6µM*

What do the screens show for `Cn1nnnc1Sc1ncnc2scc(-c3cccc(C(F)(F)F)c3)c12`?
FMDV antiviral: 22.4µM*

How did N#C/C(=C/c1ccc(Sc2nc3ccccc3[nH]2)o1)c1cccc(F)c1 do in these assays?
FBPA Giardia inh: -4.1%; FMDV antiviral: inconclusive

What do the screens show for `Cn1nccc1C(=O)NCC1CCC2(CCN(Cc3cccc4ncccc34)CC2)O1` (configuration not stated)?
FMDV antiviral: -5.5%; Vaccinia Venus: 1.4%; VACV mCherry inh: -4.2%

Results for Cc1ccc(N/C(N)=N/c2nc(C)cc(N3CCCCC3)n2)c(C)c1 ?
FBPA Giardia inh: 6.4%; FMDV antiviral: 15.8µM*; Vaccinia Venus: inconclusive; VACV mCherry inh: inconclusive

Results for COc1ccc(-c2c[n+](CC(=O)OC3CC(C)CCC3C(C)C)c3n2CCC3)cc1 (configuration not stated) ?
FBPA Giardia inh: 3.3%; FMDV antiviral: 12.6µM*

How did CCOc1ccc(-c2n[nH]c3c2C(c2cccs2)N(c2ccc(Br)cc2)C3=O)cc1 (configuration not stated) do in these assays?
FMDV antiviral: inconclusive; Vaccinia Venus: -29.0%; VACV mCherry inh: -20.1%

Results for CN(C)C(=C(C#N)C#N)N1CCN(c2ccc(Cl)cc2)CC1 ?
FBPA Giardia inh: 4.4%; FMDV antiviral: -9.3%; Vaccinia Venus: -6.9%; VACV mCherry inh: -25.0%

What do the screens show for `CCOC(=O)c1c(-c2ccc(F)cc2)csc1NC(=O)c1c(-c2ccccc2)noc1C`?
FBPA Giardia inh: -3.8%; FMDV antiviral: -27.0%; Vaccinia Venus: 16.0%; VACV mCherry inh: inconclusive

How did CCN1C(=O)/C(=C\c2nc3ccccc3c(=O)n2CC)c2ccccc21 do in these assays?
FBPA Giardia inh: 0.4%; FMDV antiviral: 25.1µM*; Vaccinia Venus: -22.9%; VACV mCherry inh: inactive

Results for COc1ccc2[nH]c3c(N4CCC(O)(c5cccc(C(F)(F)F)c5)CC4)ncnc3c2c1 ?
FBPA Giardia inh: 1.1%; FMDV antiviral: 28.2µM*; Vaccinia Venus: inconclusive; VACV mCherry inh: inactive

How did CCc1ccc(-c2nc(CN3CCC(C(=O)N4CCN(c5ccccn5)CC4)CC3)c(C)o2)cc1 do in these assays?
FBPA Giardia inh: 3.3%; FMDV antiviral: 25.1µM*

How did COc1cccc([C@@H]2Oc3ccc(Br)cc3C[C@H]2OC(=O)Nc2ccc(OC(F)F)cc2)c1 do in these assays?
FBPA Giardia inh: 11.9%

Results for CCc1cccc2c(N=O)c(O)[nH]c12 ?
FBPA Giardia inh: 1.0%; FMDV antiviral: -23.8%; Vaccinia Venus: -21.2%; VACV mCherry inh: -27.9%

How did CCNc1ncc2nc(-c3cc(F)cc(F)c3)c(=O)n(C3CC3)c2n1 do in these assays?
FBPA Giardia inh: 2.1%; FMDV antiviral: -9.0%

Results for CCOC(=O)c1ccc(N2C(=O)c3n[nH]c(-c4ccco4)c3C2c2ccc(C)cc2)cc1 (configuration not stated) ?
FMDV antiviral: 31.6µM*; Vaccinia Venus: -20.4%; VACV mCherry inh: -25.5%

How did CC[C@H](CO)Nc1nc(Nc2cccc(Cl)c2)c2ncn(C(C)C)c2n1 do in these assays?
FBPA Giardia inh: -17.4%; FMDV antiviral: 6.6%; Vaccinia Venus: 10µM*; VACV mCherry inh: inconclusive

How did c1coc(CNc2ncnc3c2nc2n3CCCC2)c1 do in these assays?
Vaccinia Venus: -19.1%; VACV mCherry inh: -27.9%

Results for Cn1c(C(=O)N2CCCC2)cc2c(=O)n(C)c3ccccc3c21 ?
FBPA Giardia inh: -10.6%; FMDV antiviral: -1.5%

What do the screens show for `CCOc1ccc(CCNC(=O)c2cc3cc4ccc(OC)cc4nc3s2)cc1OCC`?
FMDV antiviral: -18.7%; Vaccinia Venus: inconclusive; VACV mCherry inh: inconclusive

How did Cc1cccc(C)c1NC(=O)C(=O)NCCCN1CCOCC1 do in these assays?
FBPA Giardia inh: 5.8%; FMDV antiviral: inconclusive; Vaccinia Venus: 2µM*; VACV mCherry inh: 6.31µM*

Results for O=C(NCCN1CCN(c2ccccc2)CC1)C1(S(=O)(=O)c2ccc(Cl)cc2)CC1 ?
FBPA Giardia inh: 1.6%; FMDV antiviral: -24.4%; Vaccinia Venus: -21.6%; VACV mCherry inh: inconclusive

What do the screens show for `C1=CC2=NC34CCCCC3CC3=C(CCCC3)N4C2=CC1=NC1CCCCC1` (configuration not stated)?
FMDV antiviral: 28.2µM*

How did O=c1[nH]c(SCc2nc3ccccc3c(=O)n2-c2ccccc2C(F)(F)F)nc2ccccc12 do in these assays?
FBPA Giardia inh: -9.8%; FMDV antiviral: 17.8µM*; Vaccinia Venus: -13.9%; VACV mCherry inh: -18.2%

What do the screens show for `O=C(C1CCC(Cn2c(=S)[nH]c3ccccc3c2=O)CC1)N1CCN(c2ccccc2)CC1` (configuration not stated)?
FMDV antiviral: -16.1%; Vaccinia Venus: -28.9%; VACV mCherry inh: inconclusive

What do the screens show for `Cc1ccc(NC(=O)CCC(=O)c2cccs2)nc1`?
FMDV antiviral: 84.4%; Vaccinia Venus: -1.7%; VACV mCherry inh: -12.5%
